Out of some 5,500 compounds screened, about 2,000 (36%) were called active. Not shown: some 18% with an inconclusive outcome. Cut-off read from the data, not from the text of the source: active = normalized growth mostly below about 0.91 (no sharp cut-off); inconclusive = no clear call, values can overlap the other calls; inactive = mostly above about 0.92. Some of the results follow.
Test: chemical genetic growth profiling, strain panel (AID 1159580);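 note: tested at 20 µM; growth read once vehicle control cultures reached saturation at 30 °C; 1 = growth at the plate median or of vehicle wells; lower values mean less growth of the strain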
Conditions: growth OD

Measured: normalized growth

NC1(C(=O)O)CCCC1
inactive: S. cerevisiae deletion strains, locus YJR075W, strain HOC1, active compounds read low 0.997 | S. cerevisiae deletion strains, locus YKL009W, strain mrt4, active compounds read low 0.993 | S. cerevisiae deletion strains, locus YKL068W, active compounds read low 1 | S. cerevisiae deletion strains, locus YKL085W, strain MDH1 (second series), active compounds read low 0.996 | S. cerevisiae deletion strains, locus YKL085W, strain MDH1, active compounds read low 0.996 | S. cerevisiae deletion strains, locus YKL160W, strain elf1, active compounds read low 1.02 | S. cerevisiae deletion strains, locus YKL190W, strain CNB1, active compounds read low 1.01 | S. cerevisiae deletion strains, locus YKR001C, strain vps1, active compounds read low 0.998 | S. cerevisiae deletion strains, locus YKR026C, strain gcn3, active compounds read low 1.02 | S. cerevisiae deletion strains, locus YKR091W, strain srl3, active compounds read low 1.01 | S. cerevisiae deletion strains, locus YLL001W, strain dnm1, active compounds read low 1.03 | S. cerevisiae deletion strains, locus YLL026W, active compounds read low 1.01 | S. cerevisiae deletion strains, locus YLL041C, strain sdh2, active compounds read low 1.02 | S. cerevisiae deletion strains, locus YLR027C, strain aat2, active compounds read low 1.02 | S. cerevisiae deletion strains, locus YLR039C, strain RIC1, active compounds read low 0.971 | S. cerevisiae deletion strains, locus YLR058C, strain SHM2, active compounds read low 1.01 | S. cerevisiae deletion strains, locus YLR102C, strain apc9, active compounds read low 1 | S. cerevisiae deletion strains, locus YLR113W, strain HOG1, active compounds read low 1.06 | S. cerevisiae deletion strains, locus YLR221C, strain rsa3, active compounds read low 0.994 | S. cerevisiae deletion strains, locus YLR258W, strain gsy2, active compounds read low 1.02 | S. cerevisiae deletion strains, locus YLR262C, strain YPT6 (second series), active compounds read low 1.04 | S. cerevisiae deletion strains, locus YLR262C, strain YPT6, active compounds read low 1.02 | S. cerevisiae deletion strains, locus YLR268W, strain sec22, active compounds read low 1.01 | S. cerevisiae deletion strains, locus YLR320W, strain mms22, active compounds read low 1.03 | S. cerevisiae deletion strains, locus YLR330W, strain CHS5, active compounds read low 1 | S. cerevisiae deletion strains, locus YLR342W, strain FKS1 (second series), active compounds read low 1 | S. cerevisiae deletion strains, locus YLR342W, strain FKS1, active compounds read low 1.02 | S. cerevisiae deletion strains, locus YLR357W, strain rsc2, active compounds read low 1.02 | S. cerevisiae deletion strains, locus YLR370C, strain arc18, active compounds read low 1.02 | S. cerevisiae deletion strains, locus YLR371W, strain rom2, active compounds read low 1 | S. cerevisiae deletion strains, locus YLR384C, strain iki3, active compounds read low 1.02 | S. cerevisiae deletion strains, locus YLR418C, strain cdc73, active compounds read low 0.992 | S. cerevisiae deletion strains, locus YML016C, strain PPZ1, active compounds read low 1 | S. cerevisiae deletion strains, locus YML032C, strain rad52, active compounds read low 0.995 | S. cerevisiae deletion strains, locus YML120C, strain ndi1, active compounds read low 1.03 | S. cerevisiae deletion strains, locus YML124C, strain tub3, active compounds read low 0.998 | S. cerevisiae deletion strains, locus YMR058W, strain fet3, active compounds read low 1.02 | S. cerevisiae deletion strains, locus YMR078C, strain ctf18, active compounds read low 0.998 | S. cerevisiae deletion strains, locus YMR125W, strain sto1, active compounds read low 1.05 | S. cerevisiae deletion strains, locus YMR129W, active compounds read low 1.02 | S. cerevisiae deletion strains, locus YMR205C, strain PFK2, active compounds read low 1.03 | S. cerevisiae deletion strains, locus YMR223W, strain ubp8, active compounds read low 1.01 | S. cerevisiae deletion strains, locus YMR231W, strain pep5, active compounds read low 1.02 | S. cerevisiae deletion strains, locus YMR307W, strain GAS1, active compounds read low 1.01 | S. cerevisiae deletion strains, locus YNL067W, strain RPL9B, active compounds read low 1 | S. cerevisiae deletion strains, locus YNL071W, strain lat1, active compounds read low 1.02 | S. cerevisiae deletion strains, locus YNL128W, strain TEP1, active compounds read low 1.02 | S. cerevisiae deletion strains, locus YNL183C, strain NPR1, active compounds read low 0.946 | S. cerevisiae deletion strains, locus YNL209W, strain ssb2, active compounds read low 1.01 | S. cerevisiae deletion strains, locus YNL233W, strain BNI4, active compounds read low 0.991 | S. cerevisiae deletion strains, locus YNL248C, strain rpa49, active compounds read low 1 | S. cerevisiae deletion strains, locus YNL250W, strain rad50, active compounds read low 1.02 | S. cerevisiae deletion strains, locus YNL271C, strain bni1, active compounds read low 0.998 | S. cerevisiae deletion strains, locus YNL298W, strain CLA4, active compounds read low 1.01 | S. cerevisiae deletion strains, locus YNL307C, strain MCK1, active compounds read low 0.996 | S. cerevisiae deletion strains, locus YNL322C, strain KRE1 (second series), active compounds read low 1.01 | S. cerevisiae deletion strains, locus YNL322C, strain KRE1, active compounds read low 1.01 | S. cerevisiae deletion strains, locus YNR049C, strain mso1, active compounds read low 1.01 | S. cerevisiae deletion strains, locus YNR052C, strain pop2, active compounds read low 1.01 | S. cerevisiae deletion strains, locus YOL006C, strain TOP1, active compounds read low 0.987 | S. cerevisiae deletion strains, locus YOL012C, strain htz1 0.665 | S. cerevisiae deletion strains, locus YOL147C, strain pex11, active compounds read low 0.993 | S. cerevisiae deletion strains, locus YOR001W, strain rrp6, active compounds read low 1.03 | S. cerevisiae deletion strains, locus YOR061W, strain CKA2, active compounds read low 1.01 | S. cerevisiae deletion strains, locus YOR069W, strain VPS5, active compounds read low 1.01 | S. cerevisiae deletion strains, locus YOR070C, strain gyp1, active compounds read low 1.02 | S. cerevisiae deletion strains, locus YOR080W, strain dia2, active compounds read low 1.02 | S. cerevisiae deletion strains, locus YOR083W, strain WHI5, active compounds read low 1.03 | S. cerevisiae deletion strains, locus YOR106W, strain vam3, active compounds read low 1.02 | S. cerevisiae deletion strains, locus YOR136W, strain idh2, active compounds read low 0.998 | S. cerevisiae deletion strains, locus YOR144C, strain elg1, active compounds read low 0.997 | S. cerevisiae deletion strains, locus YOR184W, strain ser1, active compounds read low 0.996 | S. cerevisiae deletion strains, locus YOR231W, strain MKK1, active compounds read low 1.04 | S. cerevisiae deletion strains, locus YOR265W, strain rbl2, active compounds read low 1.01 | S. cerevisiae deletion strains, locus YOR270C, strain vph1, active compounds read low 1.07 | S. cerevisiae deletion strains, locus YOR290C, strain snf2, active compounds read low 1.02 | S. cerevisiae deletion strains, locus YOR316C, strain cot1, active compounds read low 1 | S. cerevisiae deletion strains, locus YPL051W, strain arl3, active compounds read low 1.03 | S. cerevisiae deletion strains, locus YPL055C, strain LGE1, active compounds read low 1.03 | S. cerevisiae deletion strains, locus YPL078C, strain atp4, active compounds read low 1.04 | S. cerevisiae deletion strains, locus YPL106C, strain sse1, active compounds read low 1.02 | S. cerevisiae deletion strains, locus YPL240C, strain hsp82, active compounds read low 1.01 | S. cerevisiae deletion strains, locus YPL256C, strain CLN2, active compounds read low 1.04 | S. cerevisiae deletion strains, locus YPR119W, strain clb2, active compounds read low 0.998 | S. cerevisiae deletion strains, locus YPR141C, strain kar3, active compounds read low 0.991 | S. cerevisiae deletion strains, locus YPR163C, strain tif3, active compounds read low 1 | S. cerevisiae deletion strains, locus YPR167C, strain met16, active compounds read low 0.992 | S. cerevisiae deletion strains, strain wtn01, active compounds read low 0.994 | S. cerevisiae strains, strain wild type, active compounds read low 1.01

Reference: PubChem BioAssay AID1159580 (chemical genetic matrix, 2015)
